This is one part of the list. The hit rate among all sequences tested is not known here.

Sequences and labels used below:
B1: VH:VL chains; a variant is named by its letters at X, in order (parent)
chain 1: QVQLVQSGAEVKKPGASVKVSCKASGYTFTDYXMHWVRQAPGQGLEWMGXVNPNXXXTTYNQKFEGRVTMTTDTSTSTAYMELRSLRSDDTAVYYCARXNXLDXWGQGTTVTVSS
chain 2: DIQMTQSPSSLSASVGDRVTITCSVSSSVSSIYLHWYQQKPGKAPKLLIYSTSNLASGVPSRFSGSGSGTDFTLTISSLQPEDFATYYCQVYSGYPLTFGGGTKVEIK

In this experiment the parent is B1. As to the kind of experiment: yeast display scFab, FACS + sequencing. The settings on record: with MET. Put shortly:
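Round-3 sorted and input populations from a heavy-chain CDR mutant scFab yeast library were deep sequenced in two replicates. Sorting used FACS on cells labelled for 3 h at room temperature with 1 nM HGFR-Fc and anti-Myc in PBSB with 1% milk, keeping the top 50% antigen-positive cells. Any sequence seen in both antigen-positive samples was called a binder, while one seen only in the input was called a non-binder.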
Regarding DAKKNASF, the antigen binding call was “no binding”.
Take VTREGAVA: the antigen binding call is “no binding”.
Consider YTEGDDGA, for which the antigen binding call is listed as “no binding”.
In the case of FRGKGAAA it was “binds”; in that of FRGKSAAA, “binds”; in that of VTGRAAWV, “no binding”.
The result for YTERGDVY reads “no binding”.
In the case of YRAGDDVY it was “no binding”.
Consider YRRRGAVY, for which the antigen binding call was “binds”.
The result for YRRRGDVY reads “binds”.
In the case of YRRRGFWY it was “no binding”; in that of STTGSASF, “no binding”; in that of FKGRGSSS, “binds”.
FKGRDSGS: the antigen binding call is “no binding”.
In the case of FKGRGSLS, the antigen binding call is on record as “binds”.
In the case of VGATSVSF it was “no binding”; in that of YARADDGS, “no binding”.
In the case of VEAGDAGS it was “no binding”.
In the case of DAEKGAWA it was “no binding”.
With FRGRDDLV, the antigen binding call was “no binding”.
In the case of YRTRDDVV it was “binds”; in that of VRTEDAWV, “no binding”.
As for YRTRDALV, the antigen binding call was “binds”.
The result for YRTRDAWV reads “binds”.
In the case of DRGRDDVV, the antigen binding call is “no binding”.
Regarding FRTRDFLV, the antigen binding call was “no binding”.
The result for ARGRDAWV reads “no binding”.
The result for YRTRDDVY reads “no binding”; that for YRGRDYGV, “no binding”; that for YRGRDALV, “binds”.
In the case of YARADDGD it was “no binding”; in that of YAAETDVF, “no binding”.
As for VKEKGDGS, the antigen binding call was “no binding”.
The result for VKGTGFLD reads “no binding”; that for YRAKGSLA, “binds”; that for YRAKGALA, “binds”.
The result for ATGANAAV reads “no binding”.
The result for AGGRSFVF reads “no binding”; that for YEGRNVGV, “no binding”.
In the case of VAGTGDLA, the antigen binding call is given as “no binding”.
The result for DEGGTDWD reads “no binding”; that for YRAKGYGA, “no binding”.
In the case of YRAKGAGA it was “binds”; in that of YRAKGVGA, “binds”; in that of SARGGYWY, “no binding”.
On to YRRKGAAY, for which the antigen binding call is listed as “binds”.
The result for DARGGAVY reads “no binding”.
SRKEGAAY: the antigen binding call is “no binding”.
With YRRRGAAY, the antigen binding call is on record as “binds”.
Turning to YRKGGAAY, the antigen binding call was “binds”.
The result for YRRGGAAY reads “binds”; that for YRKGGDLY, “no binding”.
The result for STGRADWA reads “no binding”.
In the case of SEARSALV it was “no binding”; in that of DEGGTSGV, “no binding”; in that of FKKGSAAV, “binds”.
For the variant FKKGSAVV, the antigen binding call is “binds”.
FKKGSYVF: the antigen binding call is reported as “no binding”.
With FKKGDAVS, the antigen binding call was “no binding”.
For the variant DKEGGAAV, the antigen binding call is recorded as “no binding”.
The result for VAGGDDVF reads “no binding”; that for DEGKAAGS, “no binding”; that for YRRRGASA, “binds”.
The result for YRRRGVSA reads “binds”; that for VTGRAALA, “no binding”.
Consider SERRDVLY, for which the antigen binding call was “no binding”.
In the case of DRAGDDWA it was “no binding”; in that of VTETGSLV, “no binding”.
In the case of DAKRDSAS it was “no binding”; in that of YRGGDSAS, “binds”; in that of VTGGDSAS, “no binding”.
In the case of SAKRDSAS it was “no binding”; in that of YRGGDDSS, “no binding”.
On to DRGRDDGS, for which the antigen binding call is given as “no binding”.
In the case of FRGRDFVS it was “no binding”.
Regarding YRGRDSVS, the antigen binding call is listed as “binds”.
The result for YRGRDSAS reads “binds”; that for YRTRDSAS, “binds”; that for VEAGDDSA, “no binding”.
The result for SEARSDVY reads “no binding”.
The result for YTEGDFAV reads “no binding”; that for VGRGNVGV, “no binding”.
As to YRGEGSAS, the antigen binding call is given as “binds”.
Take DATGGDVD: the antigen binding call is “no binding”.
The result for SKGEGDWA reads “no binding”; that for SKERGDWY, “no binding”.
In the case of SKKTGDLY it was “no binding”; in that of SKKRGAAA, “binds”.
The result for SKGASAWA reads “no binding”; that for SEKGGSSA, “no binding”.
For the variant SEGRGAAA, the antigen binding call is listed as “no binding”.
In the case of SKERGDAA it was “no binding”.
In the case of SKKRGASA it was “binds”; in that of SKKRGAWY, “binds”; in that of SKTKSSSA, “no binding”.
The result for SKKRGAWA reads “binds”; that for VEKEGDGS, “no binding”.
For YAAKNDGA, the antigen binding call is listed as “no binding”.
The result for YEGGADVV reads “no binding”.
Regarding YRRGGAGY, the antigen binding call is reported as “binds”.
The result for YRRGGSGY reads “binds”; that for VAGTGDLY, “no binding”; that for VRTRASVD, “binds”.
In the case of VTTRASGD it was “no binding”.
The result for VRERSSVD reads “no binding”.
Regarding VTTRAAVS, the antigen binding call is “no binding”.
On to VRTRAAVD, for which the antigen binding call was “binds”.

The values above are taken from the emibetuzumab library of Makowski et al. (2022).
